# ALDH1A1 inh = qHTS Assay for Inhibitors of Aldehyde Dehydrogenase 1 (ALDH1A1). Purified ALDH1A1, NADH fluorescence, propionaldehyde substrate. Potency, µM (doses to about 75.3 µM), actives largely listed as inhibitors. Aldehyde dehydrogenase 1A1 (Homo sapiens), P00352. 220,000 compounds, 7.3% hits
# HPGD block = qHTS Assay for Inhibitors of HPGD (15-Hydroxyprostaglandin Dehydrogenase). AID 894, 2007. Potency, µM, most hits filed as inhibitors. 150,000 compounds, 4.3% hits. purified HPGD, NADH fluorescence kinetic, PGE2 substrate
# Target sequence (P15428 whole entry, looked up): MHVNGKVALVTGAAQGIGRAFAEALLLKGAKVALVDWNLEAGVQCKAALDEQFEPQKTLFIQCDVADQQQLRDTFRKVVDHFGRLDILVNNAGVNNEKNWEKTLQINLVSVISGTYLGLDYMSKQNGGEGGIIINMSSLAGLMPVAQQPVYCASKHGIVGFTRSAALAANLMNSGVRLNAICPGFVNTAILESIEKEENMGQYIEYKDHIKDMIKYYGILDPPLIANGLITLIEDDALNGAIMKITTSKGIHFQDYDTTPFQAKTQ
#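 NADH formation kinetics: reaction with 30 uM PGE2 and 1 mM NAD+ (final), 20 nM enzyme, Tris-HCl pH 8 with Tween 20, after 15 min compound preincubation at room temperature. Fluorescence change, last versus first of five reads.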
# Luc counter = Counterscreen for Luciferase (Kinase-Glo TM) Inhibition; 200,000 compounds, 0.28% hits; Potency, µM (series often up to 38.3 µM), usual class: inhibitors; AID 1379, 2008; Kinase-Glo luciferase, ATP luminescence, 8 min; Luciferin 4-monooxygenase (Photuris pensylvanica), Q27757; active = well fitted inhibition curve with a large enough effect; inconclusive = small, poorly fitted or top-dose-only effect; also: nearly all actives have a fitted effect of over 60% in size
#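 Substrate mix (final 50 mM imidazole pH 7.2, 50 mM KCl, 7 mM MgCl2, 10 uM ATP, 0.01% Tween 20, 0.05% BSA) plus pin-tool compound, then Kinase-Glo detection mix; 8 min ambient, luminescence read.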
# PNC assembly inh = High Content Assay for Compounds that inhibit the Assembly of the Perinucleolar Compartment; PC3M PTB-GFP, PNC prevalence imaging, 16 h; active compounds read low; activity change (PNC), negative = inhibition, % at 10 µM; 140,000 compounds, 3.1% hits; AID 2417, 2010;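 active = readout at or below -70, meaning at least 70% loss of cells showing the perinucleolar compartment, a nuclear body marking cancer cells; inconclusive = readout between -30 and a set limit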
#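 PC3M cells stably expressing PTB-GFP, 750–1000 cells/well, treated 16 h at 37 °C with compound (23 nl of library stock), in duplicate. After paraformaldehyde fixation and Hoechst stain, imaged at 20x; PNC prevalence scored by image analysis.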
# LMNA splice mod = qHTS Assay for Modulators of Lamin A Splicing; HeLa LMNA splicing GFP/RFP minigene ratio, 48 h; Potency, µM (series often up to 46.1 µM), hits mostly inhibitors; 200,000 compounds, 0.01% hits; active = well fitted inhibition curve with a large enough effect in the signal ratio, with a control signal flat, not every such curve was filed as active; inconclusive = small, poorly fitted or top-dose-only effect, or effect the other way, or a change in a side signal; the % refers to the signal ratio
#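 S3 HeLa cells stably expressing lamin A-EGFP splicing minigene plus DsRed2, 600 cells/well, 48 h compound exposure at 37C. Laser-scanning cytometry; analysed as GFP (500-530 nm)/RFP (575-640 nm) total intensity ratio; 0.5% DMSO vehicle.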
# Numbers stand for hits; i = inactive; ? = inconclusive; nt = no result shown; [ ] = another dose, or the depositor's remark. In the library only some 10% were active in any assay of this set; here they are far more common. Unless noted, calls follow the shape of the dose curve; as a rule, active = well fitted inhibition curve with a large enough effect (not every such curve was filed as active); inconclusive = small, poorly fitted or top-dose-only effect, or another doubt; inactive = no such curve, though single readings can be large or run the other way.
SMILES,ALDH1A1 inh,HPGD block,Luc counter,PNC assembly inh,LMNA splice mod
O=[N+]([O-])c1ccc(C=Nc2ccc(Cl)c([N+](=O)[O-])c2)s1,14.1µM,nt,i,nt,?
COc1ccccc1OCCC(=O)OCC(=O)Nc1ccc(S(=O)(=O)N2CCOCC2)cc1,?,nt,i,nt,i
CC1CCCN(C(=O)C2CCN(S(=O)(=O)c3cccc4cccnc34)CC2)C1 (centres undefined),?,14µM,i,i,i
Cc1oncc1C(=S)Nc1ccccc1,?,i,i,-91.8,i
O=C1/C(=C/c2ccco2)SC(=S)N1C1CCS(=O)(=O)C1 (centres undefined),8.9µM,nt,i,nt,?
O=C1C2CC=C(Cl)CC2C(=O)N1CCN1CCOCC1 (centres undefined),i,i,i,i,i
COc1ccc2cc(CN(Cc3ccco3)C(c3nnnn3C3CCCCC3)C(C)C)c(=O)[nH]c2c1 (centres undefined),15.8µM,i,i,i,i
CN(C)C(=O)c1cc(C(=O)c2ccc(C(F)(F)F)cc2F)c[nH]1,i,nt,i,nt,i
O=C1c2cccnc2C(Nc2cccc(F)c2)N1Cc1ccco1 (centres undefined),i,nt,i,nt,?
COc1cccc(N2CCN(C(=O)C3CCN(S(=O)(=O)c4cccc5nonc45)CC3)CC2)c1,nt,nt,nt,nt,i
O=C(Nc1cccc(F)c1)N1CC[C@@]2(CCCN(C(=O)c3csnn3)C2)C1,i,i,i,nt,nt
N#Cc1cccc(NC(=O)N2CC[C@@]3(CCCN(C(=O)c4cc(C(F)(F)F)cc(C(F)(F)F)c4)C3)C2)c1,i,i,i,nt,nt
CCn1c2ccccc2c2nnc(N3CCN(c4cccc(Cl)c4)CC3)nc21,nt,nt,nt,nt,i
CCc1c(C)sc(NC(=O)c2cc(CC(C)C)on2)c1C#N,?,i,i,i,i
COc1cc(NC(=O)CSC2=Nc3ccccc3N=C(c3ccc(F)cc3)C2)cc(OC)c1,nt,nt,nt,nt,i
COC(=O)c1c(NC(=O)c2ccccc2)sc(C(=O)c2ccccc2)c1C,14µM,i,i,i,?
COc1ccc(-c2nc3c(c4c2C[C@H](c2ccccc2)OC4)CN(C(=O)NCCc2c[nH]c4ccccc24)CC3)c(C)c1,i[13.5 µM],i,i[7.66 µM],nt,i[9.22 µM]
O=[N+]([O-])c1ccc(/C=N/n2c(COc3ccccc3)n[nH]c2=S)cc1,28µM,5µM,i,?,i
Cc1ccc(Nc2cc(C)nc3ncnn23)c(Cl)c1,i,i,i,i,i
O=C(COC(=O)c1cccc(S(=O)(=O)N2CCOCC2)c1)Nc1ccc2c(c1)OCO2,i,i,i,-100.0,?
CCCCn1nnnc1SCC(=O)c1cc(Cl)ccc1OC,5µM,i,i,i,i
Cc1n[nH]c(=S)n1/N=C/c1ccc(-c2ccccc2[N+](=O)[O-])o1,14µM,14µM,i,i,i
COC(=O)c1ccc(NS(=O)(=O)N(C)C)cc1,i,?,i,i,i
Cc1ccc(N2C(=O)CN(Cc3cccs3)C2=S)cc1C,i,nt,i,nt,i
NC(=O)NNc1cccc(Cl)n1,35µM,nt,i,nt,nt
SMILES,ALDH1A1 inh,HPGD block,Luc counter,PNC assembly inh,LMNA splice mod
COc1cc(/C=N/NC(=O)C(N)=O)ccc1OCC(=O)N1C(C)CCCC1C (centres undefined),i,nt,nt,nt,nt
COc1ccc(CN2CCN(S(=O)(=O)c3ccc(C)cc3)CC2)cc1Br,20µM,i,i,?,i
CCOCC(=O)Nc1cccc(OC)c1,?,?,i,-89,i
CC(C)c1ccc(NC(=S)Nc2ccc3cn[nH]c3c2)cc1,19µM,nt,i,nt,i
CCN1CCN(CCCNC(=O)Cn2c(-c3cccs3)cc3cc(F)ccc32)CC1,nt,nt,nt,nt,i
COc1ccc(OC)c(NC(=O)CSC2=Nc3ccccc3C3=NC(CC(=O)NCc4ccc5c(c4)OCO5)C(=O)N23)c1 (centres undefined),nt,nt,nt,nt,i
COC(=O)[C@@H]1CCCN1Cc1nc(Cc2ccc(OC)c(OC)c2)no1,0.891µM,nt,i,nt,nt
O=C1[C@@H]2[C@H]3[C@H](O)[C@H](O)C/C(=N/OCc4ccccc4)[C@@H]3CC[C@H]2C(=O)N1c1ccc(F)cc1F,i[13.5 µM],nt,nt,nt,nt
CCN1CCN(C(=O)CCc2nnc(CCCCc3ccccc3)o2)[C@@H](C)C1=O,8.9µM,nt,i,nt,i
COc1ccccc1NS(=O)(=O)c1cccc(NC(=O)c2ccc3ccccc3n2)c1,i,i,i,?,?
CCOC(=O)c1ccc(NCC(O)COc2ccccc2)cc1 (centres undefined),i,i,i,-118.9,i
CC(NS(=O)(=O)c1ccc(Br)cc1)C(=O)NCc1ccco1 (centres undefined),?,nt,i,nt,i
O=C(O)C1Cc2c([nH]c3ccccc23)C(c2coc3ccccc3c2=O)N1 (centres undefined),i,i,i,nt,nt
COC(=O)C/C=C\[C@@H](C)[C@@H](/C=N\OC[C@@H](C)[C@H](OCc1ccccc1)C(C)C)OC,i[13.5 µM],nt,nt,nt,nt
O=C(Cn1cnc2c(nnn2Cc2ccc(Cl)cc2)c1=O)OCc1ccccc1,13µM,13µM,i,i,i
CCN1C(=O)CSc2ccc(C(=O)NCc3ccco3)cc21,13µM,i,i,i,i
COC(=O)c1c(C(=O)OC)c2cc(C)ccn2c1Cl,i,i,i,i,i
CN(CC(=O)N1CCCCCC1)S(=O)(=O)c1cccc2cccnc12,?,i,i,i,i
O=C(CN1CCN(S(=O)(=O)c2ccc(Cl)cc2)CC1)Nc1ccc2c(c1)OCCO2,?,i,i,i,i
CN(Cc1ccco1)c1nc(-c2cccnc2)nc2ccccc12,31.6µM,nt,nt,nt,?
CCOC(=O)CSc1nc2c(sc(=S)n2-c2ccc(OCC)cc2)c(=O)[nH]1,?,nt,i,nt,nt
CCOc1ccccc1C(=O)NC1CCN(Cc2nnnn2C2CCCC2)CC1,28µM,i,i,?,i
O=C1c2ccccc2C(=O)c2c(Nc3cc4c5c(ccc6c7ccc8c9c(cc(Nc%10cccc%11c%10C(=O)c%10ccccc%10C%11=O)c(c3c56)c97)-c3ccccc3C8=O)C(=O)c3ccccc3-4)cccc21,i[13.5 µM],i,i[7.66 µM],nt,nt
O=C(c1ccc(Cl)cc1)c1c[nH]c(C(=O)NNc2ccccc2)c1,20µM,nt,i,nt,?
CC(C)=NNc1cc([N+](=O)[O-])cc2c1C(=O)N(C)S2=O (centres undefined),i,nt,i,nt,i
COCCn1c(=O)cnc2cnc(Nc3cccc(OC)c3)nc21,i,nt,nt,nt,?
Cc1ccc(NC(=O)CNC(=O)c2cccs2)cc1S(=O)(=O)Nc1ccc(Cl)cc1,i,i,i,-113,?
O=C(/C=C/c1ccc(Cl)cc1Cl)N(Cc1ccccc1)C1CCS(=O)(=O)C1 (centres undefined),2.2µM,i,i,i,i
Nc1ccc(SC(F)(F)F)cc1,20µM,nt,i,nt,i

# Assay outcomes as filed in PubChem BioAssay.
